Source: PubChem BioAssay
Shown are actives, neighbours in structure and some others; about 2.8% of the full set was active somewhere.
POLI inh – qHTS for Inhibitors of Polymerase Iota; Pol iota fluorescent replication assay, 10 min; Potency, µM (doses to about 115 µM), without a hit: at the highest dose activity, negative = inhibition, actives largely listed as inhibitors; 390,000 compounds, 1% hits; also: potency is read from the fitted curve at half-maximal effect
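Pol iota at 10 nM preincubated 15 min with compounds at room temperature; reaction started with fluorescent substrate, 50 nM final. Fluorescence read kinetically at 0 and 10 min; buffer-only wells as negative control.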
POLB inh – qHTS Assay for Inhibitors of DNA Polymerase Beta | Potency, µM (highest dose often 114 µM), without a hit: at the highest dose activity change, negative = inhibition, actives largely listed as inhibitors | Pol beta primer extension/strand displacement, fluorescence kinetic | AID 485314, 2010 | 340,000 compounds, 1.3% hits | P06746; also: potency is read from the fitted curve at half-maximal effect; % is scaled to controls: 0 for no effect and ±100 for the full control effect
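Kinetic readout of DNA synthesis with strand displacement by Pol beta. Compound and 10 nM enzyme sit 15 min at room temperature; 50 nM substrate starts the reaction, read immediately and at 10 min.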
WRN inhibitor – qHTS for Inhibitors of WRN Helicase; Bifunctional 3'-5' exonuclease/ATP-dependent helicase WRN (Homo sapiens), Q14191; WRN helicase unwinding, fluorescent forked duplex, kinetic; Potency, µM (series often up to 114 µM), inactives show at the highest dose activity change, negative = inhibition, most hits filed as inhibitors; 360,000 compounds, 0.46% hits; also: potency is read from the fitted curve at half-maximal effect; % is scaled to controls: 0 for no effect and ±100 for the full control effect; nearly all actives have a fitted effect of over 55% in size
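Fluorescence dequenching readout, ex 525 nm/em 598 nm, kinetic mode: forked duplex DNA (100 nM final) with adjacent fluorophore and quencher unwound by WRN (20 nM final) with 2 mM ATP. Compound preincubation 15 min, room temperature.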
Pol kappa inh – qHTS for Inhibitors of Polymerase Kappa. DNA polymerase kappa (Homo sapiens), Q9UBT6. purified Pol kappa, fluorescent DNA synthesis assay, 10 min. Potency, µM (doses to about 107 µM), for the others: at the top dose activity, negative = inhibition, usual class: inhibitors. 400,000 compounds, 0.53% hits. AID 588579, 2011; also: potency is read from the fitted curve at half-maximal effect; % is scaled to controls: 0 for no effect and ±100 for the full control effect
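Here, compound and 10 nM enzyme are combined for 15 min at room temperature; adding 50 nM substrate (final) starts DNA synthesis, tracked by fluorescence at 0 and 10 min against buffer-only wells.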
PI5P4K alpha inh – qHTS for Inhibitors of phosphatidylinositol 5-phosphate 4-kinase (PI5P4K); max response, %; PI5P4Kalpha enzyme, ADP-Glo luminescence, 60 min; stronger effect = lower value; 330,000 compounds, 1.2% hits; active = max response of -50% or lower; inconclusive = between -30% and -50%; inactive = -30% or higher; also: value at the top dose of about 77 µM; % is scaled to controls: 0 for no effect and ±100 for the full control effect
Target sequence (P48426 whole entry, looked up): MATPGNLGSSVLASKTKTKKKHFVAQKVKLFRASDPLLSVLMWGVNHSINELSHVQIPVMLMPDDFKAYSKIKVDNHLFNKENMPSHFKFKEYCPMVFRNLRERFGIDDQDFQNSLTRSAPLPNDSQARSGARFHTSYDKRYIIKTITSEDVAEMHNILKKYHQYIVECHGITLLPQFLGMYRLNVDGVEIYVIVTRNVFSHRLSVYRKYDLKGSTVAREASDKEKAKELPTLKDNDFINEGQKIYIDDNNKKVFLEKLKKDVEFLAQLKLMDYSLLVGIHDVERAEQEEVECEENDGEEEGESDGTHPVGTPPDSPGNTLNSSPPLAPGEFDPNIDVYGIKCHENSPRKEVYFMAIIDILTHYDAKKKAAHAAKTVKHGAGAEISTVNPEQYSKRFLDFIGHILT
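Quantitative HTS of the MLSMR library against PI5P4Kalpha with substrate. ATP added last at 5 microM final; room temperature, 60 minutes. Remaining ATP depleted, ADP converted and read as luminescence.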
Pol eta inh – qHTS for Inhibitors of Polymerase Eta; DNA polymerase eta (Homo sapiens), Q9Y253; recombinant Pol eta, fluorescent DNA replication assay; Potency, µM (top dose mostly 114 µM), inactives show at the top dose activity change, negative = inhibition, most hits filed as inhibitors; 390,000 compounds, 1.2% hits; also: potency is read from the fitted curve at half-maximal effect; % is scaled to controls: 0 for no effect and ±100 for the full control effect
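Fluorescent replication assay: 50 nM final substrate added after a 15 min room-temperature compound preincubation with 10 nM enzyme. Signal taken at 0 min and again at 10 min.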
Active calls of the source: *; ? = inconclusive; / = no result given; [ ] = remark or other dose. Unless noted, calls follow the shape of the dose curve; as a rule, active = well fitted curve in the direction sought with a large enough effect; inconclusive = small, poorly fitted or top-dose-only effect, or another doubt; inactive = no such curve, though single readings can be large; an effect the other way counts as inactive or inconclusive.

SMILES | POLI inh | POLB inh | WRN inhibitor | Pol kappa inh | PI5P4K alpha inh | Pol eta inh
COc1ccccc1N1CCN(C(=O)Nc2cn(CC(C)C)c(=O)c3ccccc23)CC1 | 65% | 31% | / | -21% | / | -12%
COc1ccc(-n2nc3c(N4CCCC(C(=O)NCc5ccc(C)cc5)C4)nnc(C)c3c2C)cc1 (stereo unspecified) | 10% | 16µM* | / | -11%[60.1 µM] | / | ?
O=C(CCCN1C(=O)/C(=C\c2cccs2)SC1=S)Nc1cccc(C(=O)O)c1 | 9% | 1% | -12% | -5% | -2 | -11%
N#Cc1ccc(CC(=O)c2ccccc2)[nH]c1=O | 83% | / | 56µM* | -22% | -17 | -14%
Cc1cc(C)cc(NC(=O)CCc2nnc3n(CC(C)C)c(=O)c4ccccc4n23)c1 | 27% | 1% | / | 1% | / | -15%
CC(=O)Nc1cccc(NC(=O)CCNC(=O)c2ccccc2)c1 | 10% | -22% | 5% | 0% | 3 | -5%
Nc1ccc(O)cc1 | 7.1µM* | / | / | 89µM* | / | /
CCOc1ccc2nc(/N=C/c3nc(-c4ccc(Br)cc4)oc3O)sc2c1 | -12% | -1% | -25% | -4% | -63* | ?
O=C(O)CCCC(=O)Nc1ccc(Cl)c(Cl)c1 | -12% | -2% | -2% | -2% | -1 | -13%
CC(NC(=O)C(=O)Nc1c2c(nn1-c1ccc(F)cc1)CSC2)c1ccccc1 (stereo unspecified) | ? | ? | / | -1%[60.1 µM] | / | -7%
COCCNC(C(=O)Nc1ccc([N+](=O)[O-])cc1Br)c1ccccc1 (stereo unspecified) | 3% | 21% | -6% | -22% | 3 | -14%
COc1ccccc1CNc1nc(-c2cc(C)n(C)c2C)cs1 | 72% | 0% | -10% | -4% | -72* | -8%
O=C(CSc1nc2c([nH]c3ccccc32)c(=O)n1-c1ccccc1)N1CCCC1 | -5% | 20µM* | / | -3%[60.1 µM] | / | -10%
CN(C)S(=O)(=O)c1ccc2c(c1)c(=O)c(C(=O)N1CCN(c3cccc(Cl)c3)CC1)cn2C | 13% | 14% | / | -5% | / | -27%
CC(C)=CC(=O)OCC(=O)Nc1ncc(Cl)c(C)c1Cl | ? | 40µM* | ? | ? | / | 79µM*
CCOC(=O)c1ccc(NC(=O)COc2cc3oc(=O)c(CC(C)O)c(C)c3cc2Cl)cc1 (stereo unspecified) | ? | ? | 0% | -15% | -2 | 1%
Cc1c2cnn(CC(=O)Nc3cccc(C(F)(F)F)c3)c(=O)c2c(C)n1Cc1ccccc1Cl | 16% | 0% | / | -15% | / | -16%
C=CC[n+]1ccc(/C=C2\C=Cc3cc(C)ccc3N2CC)c2ccccc21 | ? | ? | 40µM* | 50µM* | ? | -15%
CC(=O)N1CCc2c(sc(NC(=O)CSc3ccc(C)cc3)c2-c2nc3ccccc3s2)C1 | ? | 5% | / | -8%[60.1 µM] | / | 17%
NC(=O)C[C@H]1NC(=O)[C@H](CCC(=O)O)NC(=O)c2cc([N+](=O)[O-])cc(I)c2NCCC[C@@H](C(N)=O)NC1=O | ? | 15% | -30% | ? | -1 | 35µM*
Cc1cc(-n2ccnc(NCCc3ccc(S(N)(=O)=O)cc3)c2=O)ccc1Br | 24% | 0% | / | -5% | / | -19%
CCc1ccc(NS(=O)(=O)c2[nH]ncc2C(=O)OC)cc1 | 79µM* | ? | / | -26% | / | -12%
COc1ccc(CN2CCN(C(=O)CCC(=O)c3ccc(C)s3)CC2)cc1OC | 89µM* | / | -22% | -33% | ? | 25µM*
O=c1[nH]c(=S)[nH]c2sc3c(c12)CCCCCC3 | 66% | -7% | -4% | 0% | -60* | -15%
Cc1cccc(NC(=O)C2CCCN2S(=O)(=O)c2ccc3nc(-c4ccccc4)[nH]c3c2)c1 (stereo unspecified) | ? | ? | / | ? | / | 79µM*
SMILES | POLI inh | POLB inh | WRN inhibitor | Pol kappa inh | PI5P4K alpha inh | Pol eta inh
CC(=O)N1CCN(c2ccc(NCc3ccc(C)s3)cc2)CC1 | 50µM* | 4% | 8% | -5% | 0 | -16%
COc1ccc(CN2CCCN(CC(=O)Nc3cc(C)ccc3C)S2(=O)=O)cc1 | 17% | -2% | / | 0% | / | 1%
CCOC(=O)c1sc(N/N=C/c2cc(Br)c(O)c(OC)c2)nc1C | ? | 32µM* | ? | ? | ? | 35µM*
CC(C)(C)n1ncc2c(=O)n(Cc3ccccc3CS(=O)(=O)c3ccccc3)cnc21 | 0% | / | / | 2% | / | /
Cc1ccc(NC(=O)Cn2c(=O)oc3ccccc32)cc1Cl | 92% | 40µM* | -20% | -23% | -1 | 0%
Cc1ccc(CNC(=O)Cn2ccn(-c3ccc(C)c(C)c3)c(=O)c2=O)cc1 | 15% | 13% | / | 0% | / | -6%
CCOC1=C2[C@H](c3ccccc3)N(S(=O)(=O)c3ccc(C)cc3)C(C(C)(C)C)[C@H]2C(C#N)(C#N)C(C#N)(C#N)C1 (stereo partly specified) | / | / | -14% | / | -50* | /
Cc1cc(C)c([N+](=O)[O-])cc1-c1ccc(/C=N/c2c(-c3ccco3)nc3ccccn23)o1 | ? | 50µM* | ? | ? | ? | -5%
Cc1nc2c(C(=O)NCc3ccc(F)cc3)c[nH]n2c(=O)c1Cl | -23%[58.9 µM] | 6% | -17% | -11% | / | -5%
C=CCNC(=O)NC(=O)COC(=O)CC(NC(N)=O)c1ccc(Cl)cc1 (stereo unspecified) | 7% | -4% | -17% | -2% | 8 | -15%
CN1CCc2cccc3c2[C@@H]1Cc1ccc(O)c(O)c1-3 | ? | ? | -18% | -5%[19.4 µM] | -61* | 1%
Nc1ncc(S(=O)(=O)N2CCN(c3ccccc3)CC2)cn1 | ? | ? | / | -10%[60.1 µM] | / | ?
CN(C)NC(=O)C12CCC(C)(C(=O)O1)C2(C)C (stereo unspecified) | ? | 7% | -5% | -4% | 3 | 1%
Cc1oc(-c2cccs2)nc1CNC[C@H]1O[C@@H](n2cnc3c(N)ncnc32)[C@H](O)[C@@H]1O | -27% | / | 4% | -2% | -2 | -10%
COC(=O)Cc1cc(=O)n(-c2nc3ccccc3[nH]2)[nH]1 | -12% | 79µM* | -9% | -16% | / | -15%
O=C(Nc1cccc([N+](=O)[O-])c1)c1ccc2snnc2c1 | -4% | -9% | 6% | -6% | 0 | 1%
Cc1ccc(C)c2c1CCCC2=O | / | / | 3% | / | 1 | -6%
O=C(CSc1nc(=O)n2cc(Cl)ccc2n1)Nc1ccc2c(c1)OCO2 | ? | / | -29% | -42% | ? | 20µM*
